In all, about 280,000 compounds went through this assay and about 100 (0.036%) were called active. About 11% were inconclusive and are not listed. Only a selection was taken, and actives are over-represented in it overall. A number with no mark means an inactive call. The call rests on the fitted dose curve; in most records, active means well fitted inhibition curve with a large enough effect in the signal ratio, with a control signal flat (not every such curve was filed as active); inconclusive means small, poorly fitted or top-dose-only effect, or effect the other way, or a change in a side signal; inactive means no such curve, though single readings can be large or run the other way; the % refers to the signal ratio.
target: Muscleblind-like protein 1 (Homo sapiens) (UniProt Q9NR56); assay: qHTS Assay for Inhibitors of MBNL1-poly(CUG) RNA binding; details: TR-FRET MBNL1-His/biotin-(CUG)12 binding, 665/545 ratio; series mostly up to 57.5 µM; activity change, negative = inhibition: at the top concentration
From the text: NIH Chemical Genomics Center [NCGC] NIH Molecular Libraries Probe Production Centers Network [MLPCN] MLPCN Grant: R03 MH087421-01 Assay Submitter (PI): Charles Thornton NCGC Assay Overview: Expanded CTG repeats in the 3' untranslated region of the DM protein kinase (DMPK) gene causes type I myotonic dystrophy (DM1). DM1 is a multi-systemic disease with a prevalence of 1/7000. Clinical features include myotonia, progressive muscle weakness and wasting, cardiac arrhythmia, insulin resistance, hypersomnolence, cataracts, and other symptoms. The pathogenic effect of expanded CTG repeats stems from deleterious effects of the mutant transcript. CUGexp mRNA accumulates in nuclear foci and sequesters proteins of the muscleblind family, of which MBNL1 is the most common family member in skeletal muscles. The binding interaction between MBNL1 and CUGexp tracts leads to deregulation of alternative splicing and is therefore a key molecular step in the pathogenesis of DM1. To target this binding interaction, we optimized a protein-RNA binding assay in 1536-well format for identification of small molecule inhibitors of biotinylated (CUG)12 and his-tagged MBNL1 binding. Protein-RNA complex of MBNL1-His and Biotin-(CUG)12 captures the detection reagents terbium-labeled anti-His antibody and streptavidin conjugated XL665. This brings the terbium label within close proximity to XL665 to allow time-resolved fluorescence resonance energy transfer (TR-FRET). Inhibitors of MBNL1-(CUG)12 binding will disrupt TR-FRET.
NCGC Assay Protocol Summary: This is a TR-FRET binding assay with MBNL1-His and Biotin-(CUG)12 RNA. The assay uses a ratiometric measurement. In the presence of MBNL1-(CUG)12 complex, the excitation energy is transferred to the XL665 acceptor label, causing emission at 665nm, while the 545nm donor signal […]. Data were normalized to the controls for basal activity (buffer only) and 100% activity (with MBNL1-(CUG)12). […] The final titration was 92 nM to 58 uM. (3) Add 1 ul of terbium labeled anti-His antibody (0.055 ng/ul final concentration) (4) Add 1 ul of streptavidin-XL665 (5 nM final concentration) (5) Incubate 60 min at room temperature (6) Detect the assay plate in a EnVision plate reader (PerkinElmer) with Ex=340 nm, Em1=665 nm and Em2=545 nm. Keywords: mytonic dystrophy type I, DM1, muscleblind like 1, MBNL1, CUG expansion, protein-RNA binding inhibitor, high throughput screening, MLSMR, MLSCN, NIH Roadmap, qHTS and NCGC
On the % scale 0 is the no-effect control and ±100 the full control effect; potency means the concentration at half of the fitted maximal effect.

Muscleblind-like protein 1 (Homo sapiens), sequence (Q9NR56 whole entry, looked up): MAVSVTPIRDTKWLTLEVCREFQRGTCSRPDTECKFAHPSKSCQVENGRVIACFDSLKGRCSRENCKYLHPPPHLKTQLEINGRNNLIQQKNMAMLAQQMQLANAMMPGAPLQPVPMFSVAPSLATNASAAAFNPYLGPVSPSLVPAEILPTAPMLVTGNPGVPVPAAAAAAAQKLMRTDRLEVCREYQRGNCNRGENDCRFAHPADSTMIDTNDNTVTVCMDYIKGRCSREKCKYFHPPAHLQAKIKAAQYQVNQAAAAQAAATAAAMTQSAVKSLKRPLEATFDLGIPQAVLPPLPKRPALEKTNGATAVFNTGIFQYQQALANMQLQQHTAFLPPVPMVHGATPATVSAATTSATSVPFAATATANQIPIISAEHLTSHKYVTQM

`COc1cccc(NC(=O)Cn2cnc3sc(C)c(S(=O)(=O)N4CCN(C)CC4)c3c2=O)c1` was tested, and the Potency was 31.6 µM (active).
For `COc1ccc(Cc2n[nH]c(=S)n2NC(=O)Nc2ccc(C)cc2)cc1`, the Potency was 25.1 µM (active).

Point of comparison: `CCC1Sc2ccc(S(=O)(=O)CCC(=O)NCc3cccs3)cc2NC1=O` (stereo not given), “activity change, negative = inhibition” value 5.1%. Against it:
- COc1ccc(N2CCN(C(=O)Cn3cnc4sc(C)c(S(=O)(=O)N5CCOCC5)c4c3=O)CC2)cc1 — lower, -1.37%
- Cc1sc2ncn(CC(=O)NCCN(C)C)c(=O)c2c1S(=O)(=O)N1CCC(C)CC1 — lower, -4.22%
- O=C(CNc1cccc(S(=O)(=O)N2CCCCC2)c1)Nc1ccccc1F — lower, -2.44%
- Cc1c(C)c2ccc(OCC(=O)N3CCN(c4cccc(Cl)c4)CC3)cc2oc1=O — lower, 2.33%
- CC1CN(C(=S)Nc2ccccc2F)CC(C)O1 (stereo not given) — lower, 5%
- O=C(Nc1ccc(Cl)cc1)c1cccc(OC(=S)N2CCOCC2)c1 — lower, 0.659%
- CC(=O)N1CCN(c2ccccc2NC(=S)NC(=O)c2cc3ccccc3o2)CC1 — lower, 4.92%
- COc1ccc(N2CCN(C(=O)[C@@H](NC(=O)c3cc(OC)cc(OC)c3)C(C)C)CC2)cc1 — lower, 2.58%
- O=[N+]([O-])c1ccc(O)c(/C=N/Nc2ccccc2[N+](=O)[O-])c1 — lower, 4.22%
- CCCCn1c(-c2cccc(C)c2)nc2cc3[nH]c(=O)c(C(C)C)nc3cc21 — higher, 24.5%
- COc1cc(C(=O)NCc2ccncc2)cc(Br)c1OCc1ccccc1 — lower, 3.45%
- CC1CCN(C(=S)NC(=O)c2ccccc2Br)CC1 — lower, -1.98%
- CCC(CC)c1nnc(NC(=O)C2CCN(C(=O)c3ccco3)CC2)s1 — lower, -6.3%
- COc1cccc(Cn2cc(/C=N/NC(=O)c3cc(O)cc(O)c3)c3ccccc32)c1 — higher, 11.8%
- CC1(C(=O)NNC(=S)NCC2CCCO2)CC1(Cl)Cl (stereo not given) — lower, 3.47%
- CCCCC(CC)CNCc1cccn1CCN1CCOCC1 (stereo not given) — lower, -4.21%
- COc1ccc(CSc2nnnn2-c2ccc(O)cc2)cc1F — lower, -0.34%
- CCOCCCNc1nc(-c2ccccc2)nc2ccccc12 — lower, -0.21%
- COc1ccc(NC(=S)NCCNC(C)=O)cc1 — lower, -8.99%
- CCOc1ccc(NC(=O)CN2CCN(CC(=O)Nc3ccc(OC)cc3)CC2)cc1 — lower, -6.49%
- COc1ccc(C(=O)c2c(C)c(CCC#N)n3ccccc23)c(OC)c1 — higher, 15.2%
- Cc1[nH]c(C)c(S(=O)(=O)N2CCN(c3cccc(C(F)(F)F)c3)CC2)c1C(=O)N1CCCCC1 — lower, -1.53%
- Cc1ccccc1C(=O)N1CCN(c2ccc(NC(=O)c3cccs3)cc2)CC1 — lower, -3.93%
- CC(=O)c1ccc(NC(=O)c2sc3nc4n(c(=O)c3c2C)CCCCC4)cc1 — higher, 18.1%
- CC(=O)N1c2ccc(S(=O)(=O)NCCC(=O)N(C)C3CCCCC3)cc2CC1C (stereo not given) — lower, -7.41%
- CC(=O)c1ccc(N2CCN(C(=O)C3CCN(S(=O)(=O)c4ccc5c(c4)CC(C)N5C(=O)C4CC4)CC3)CC2)cc1 (stereo not given) — higher, 119%
- C/C(=N\NC(=O)c1ccoc1C)c1ccccc1O — lower, -2.77%
- COc1ccc(N2CCN(S(=O)(=O)CCNC(=O)C34CC5CC(CC(C5)C3)C4)CC2)cc1 — lower, 3%
- O=C(Nc1ccncc1)Nc1ccc(F)cc1 — lower, -18.5%
- O=S(=O)(c1cccc(Cn2nnc(-c3ccc(F)cc3)n2)c1)N1CCOCC1 — lower, -3.65%
- CN(CC(=O)Nc1ccc(F)cc1)C(=O)c1ccc(-c2ccc(Cl)cc2)o1 — higher, 8.57%
- COc1ccccc1CCNC(=O)c1c(C)nn(CC(C)C)c1Cl — lower, 2.7%
- CCCOc1ccc(C2=CSC3=NCCN23)cc1Cl — lower, -1.02%
- CN(CC1CCCO1)S(=O)(=O)c1ccc(C(=O)Nc2ccc(F)cc2)cc1 (stereo not given) — lower, -7.38%
- Cc1ccc2sc(N(CCN(C)C)C(=O)/C=C/c3cccs3)nc2c1C — lower, -2.08%
- Cc1cc(C)c(SCCc2ccncc2)c(C)c1 — lower, 0.435%
- Cc1ccc(OCC(=O)Nc2ccc(N3CCN(C(=O)c4ccco4)CC3)cc2)c(C)c1 — lower, -0.689%
- COc1ccc(CN(C)C(=O)Cc2ccsc2)c(OC)c1OC — lower, 0.57%
- Cc1ccc(-c2noc(C3CCCN(C(=O)c4cccc(Cl)c4)C3)n2)o1 (stereo not given) — lower, 2.29%
- O=C(C1CCC(=O)N(C2CC2)C1)N1CCN(c2ccc(Cl)cc2)CC1 (stereo not given) — lower, -0.926%
- Cc1cc(C)c(NC(=O)CN2CCCCCC2)c(C)c1 — lower, -20.5%
- COc1cc(Nc2nc3ccc(Cl)cc3n3cnnc23)cc(OC)c1OC — lower, -3.17%
- Cc1ccc(CS(=O)(=O)CCC(=O)NCc2ccc(F)cc2)cc1 — lower, -2.74%
- CCOC(=O)C1(CCOC)CCN(Cc2cc3ccccc3s2)CC1 — lower, -6.13%
- CCOCCCn1c(SCC(=O)Nc2cc(OC)ccc2OC)nc2ccccc2c1=O — lower, 0.658%
- C[C@H]1[C@H]2c3nc4ccccc4n3C[C@H]1ON2C1CCCCC1 — lower, -0.651%

Work on `O=C1OC2(CCCCC2)CC2=C1C1O[C@](c3ccsc3)(Cc3ccccc31)O2` yielded an activity change, negative = inhibition of -2.14% [at 11.5 µM].

Source: PubChem BioAssay AID2675 (National Center for Advancing Translational Sciences (NCATS), 2010)
